Assay [1] has as its target Lysosomal acid glucosylceramidase (Homo sapiens) (UniProt P04062). The assay can be described thus: Glucocerebrosidase-p2 (AID 348; in the data active means potency below about 10 µM; further: potency means the concentration at half of the fitted maximal effect). The following applies: purified GBA, blue fluorogenic substrate, 40 min. The essentials: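 Normal human glucocerebrosidase (0.2 nM) with blue fluorogenic substrate (80 uM final) in citrate/phosphate pH 5.9 with 10mM sodium taurocholate, 0.01% tween-20; 40 min RT, NaOH/glycine stop; fluorescence Ex 365/Em 440; AC50 from a titration from 0.6 nM upwards.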

Assay [2] is described as follows: AP1 Signaling Pathway (AID 357; active means well fitted curve in either direction with a large enough effect, not every such curve was filed as active;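 further: ME-180 reporter cells stimulated with EGF at its EC50 level; on the % scale 0 is the no-effect control and ±100 the full control effect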). The following applies: ME-180 AP-1-bla reporter, EGF-induced, beta-lactamase ratio, 5 h; at 7.69 µM (top of the series) unless noted. The procedure, abridged:
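AP-1-bla ME-180 cells, Opti-MEM + 0.5% dialyzed FBS, plated overnight 37 °C. Cpd titration + EC50 EGF, 5 h 37 °C. CCF4 2.5 h RT; ex 405, em 460/530 ratio → %activity, AC50.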

The target in assay [3] is Cytochrome P450 1A2 (Homo sapiens) (UniProt P05177). The assay can be described thus: p450-cyp1a2 (AID 410; calls by dose curve; further: potency means the concentration at half of the fitted maximal effect;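 on activity change, negative = inhibition: -100% = full effect of reference inhibitor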). The following applies: recombinant CYP1A2, luciferin-ME demethylation, luminescence; series mostly up to 57 µM. The essentials: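 Read-out is luminescence from luciferin produced by CYP1A2 demethylation of Luciferin-ME (100uM, at Km). Detection reagent stopped the 60 min NADPH-dependent reaction; signals were normalized to 57 uM furafylline.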
Sequence of Cytochrome P450 1A2 (Homo sapiens) (P05177 whole entry, looked up): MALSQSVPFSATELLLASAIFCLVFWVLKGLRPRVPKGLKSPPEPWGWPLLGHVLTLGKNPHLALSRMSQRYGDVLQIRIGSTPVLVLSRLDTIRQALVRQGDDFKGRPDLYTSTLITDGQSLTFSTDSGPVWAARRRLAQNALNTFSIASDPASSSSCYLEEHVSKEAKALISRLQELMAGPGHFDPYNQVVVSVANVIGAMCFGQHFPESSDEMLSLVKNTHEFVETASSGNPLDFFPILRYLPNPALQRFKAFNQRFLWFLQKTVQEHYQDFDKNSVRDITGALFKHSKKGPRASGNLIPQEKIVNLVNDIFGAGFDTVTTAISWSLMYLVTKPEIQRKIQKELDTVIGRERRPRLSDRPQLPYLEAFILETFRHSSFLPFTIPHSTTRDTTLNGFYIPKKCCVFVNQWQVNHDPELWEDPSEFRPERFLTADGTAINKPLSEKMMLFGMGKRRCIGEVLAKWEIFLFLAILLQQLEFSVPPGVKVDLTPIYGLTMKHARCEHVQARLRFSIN

A short description of assay [4]: NFAT Signaling Pathway (AID 444; active means well fitted curve in either direction with a large enough effect, not every such curve was filed as active;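 further: carbachol stimulus at about its EC50 of 1 µM final; on the % scale 0 is the no-effect control and ±100 the full control effect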). The following applies: Jurkat NFAT-bla M1, carbachol, beta-lactamase ratio, 5 h; at 7.69 µM (top of the series) unless noted. The essentials: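 Read-out: CCF4 FRET ratio (460 nm/530 nm) after 1 h RT dye loading, used for %activity and AC50 from titration series. Cells: Jurkat NFAT-β-lactamase/M1 line, treated with compound plus 1 uM carbachol for 5 h, 37 °C.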

The nature of assay [5]: Stat Signaling Pathway (AID 446; active means well fitted curve in either direction with a large enough effect, not every such curve was filed as active;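 further: ME-180 cervical cancer cells given 40 pM IL-6 alongside compound; SIE-controlled beta-lactamase reporter measured as 460/530 nm FRET emission ratio; on the % scale 0 is the no-effect control and ±100 the full control effect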). The following applies: ME-180 (cervical carcinoma) SIE beta-lactamase reporter, IL-6 stimulated, 5 h; at 7.69 µM (top of the series) unless noted. The procedure, abridged: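 Normalization used AC90 stimulation (300 pM IL-6) and AC90 inhibition (125 nM pan-JAK inhibitor at 40 pM IL-6). The underlying signal is SIE-driven beta-lactamase in ME-180 cells after 5 h IL-6 exposure with compound.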

The target in assay [6] is Glucocorticoid receptor (Homo sapiens) (UniProt P04150). As to the kind of experiment: GR-GFP Redistribution (AID 450;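 active means compounds whose dose series gives a full or clear partial fitted curve of increased nuclear translocation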; further: potency means the concentration at half of the fitted maximal effect). The following applies: U2OS GR-GFP nuclear translocation, laser cytometry, 2 h.
Sequence of Glucocorticoid receptor (Homo sapiens) (P04150 whole entry, looked up): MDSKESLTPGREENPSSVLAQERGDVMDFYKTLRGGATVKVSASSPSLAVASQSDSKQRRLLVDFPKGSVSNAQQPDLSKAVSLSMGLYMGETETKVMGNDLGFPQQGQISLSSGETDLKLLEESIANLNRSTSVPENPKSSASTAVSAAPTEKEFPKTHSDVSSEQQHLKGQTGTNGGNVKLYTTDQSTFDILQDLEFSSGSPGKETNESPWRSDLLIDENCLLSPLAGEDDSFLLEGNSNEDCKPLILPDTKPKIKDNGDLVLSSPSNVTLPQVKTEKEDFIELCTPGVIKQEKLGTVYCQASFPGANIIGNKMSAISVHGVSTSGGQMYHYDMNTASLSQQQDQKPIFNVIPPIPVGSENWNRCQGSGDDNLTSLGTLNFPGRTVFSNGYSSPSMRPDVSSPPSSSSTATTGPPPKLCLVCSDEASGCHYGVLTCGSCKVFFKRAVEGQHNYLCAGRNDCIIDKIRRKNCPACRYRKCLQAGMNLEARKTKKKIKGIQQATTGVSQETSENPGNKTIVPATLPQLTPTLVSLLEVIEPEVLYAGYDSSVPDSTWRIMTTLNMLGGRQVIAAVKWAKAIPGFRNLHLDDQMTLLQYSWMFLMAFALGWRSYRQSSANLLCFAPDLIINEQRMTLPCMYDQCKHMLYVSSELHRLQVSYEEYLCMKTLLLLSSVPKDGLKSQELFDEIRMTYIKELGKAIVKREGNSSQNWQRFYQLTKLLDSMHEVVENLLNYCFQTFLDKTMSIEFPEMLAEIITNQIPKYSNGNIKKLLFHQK
Assay [7] has the same target. The assay can be described thus: GR-EFC Redistribution (AID 451; calls by dose curve; further: potency means the concentration at half of the fitted maximal effect). The following applies: CHO-K1 GR-EFC translocation, beta-gal luminescence, 2 h. The procedure, abridged:
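Translocation of GR-ED fusion to nuclear EA restores b-gal, read by luminescence after 1 h room-temperature detection. Engineered CHO-K1 biosensor cells, 1,000/well, exposed 2 h at 37 C to titrations up to 46 uM final.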

For assay [8], the target named is Mitogen-activated protein kinase 10 (Mus musculus) (UniProt Q61831). The assay can be described thus: JNK3 AlphaScreen Assay (AID 530; active means well fitted curve in either direction with a large enough effect, not every such curve was filed as active;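 further: kinase came from lysate of stimulated human HepG2 cells; signal reports phosphorylation of biotinylated GST-cJun 1-79 at Ser73 with 10 µM ATP; on the % scale 0 is the no-effect control and ±100 the full control effect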). The following applies: JNK3 lysate, c-Jun phosphorylation; series mostly up to 57.1 µM. The procedure, abridged: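 Kinase buffer: 20 mM Tris-HCl pH 7.6, 10 mM MgCl2, 1 mM DTT, 0.1 mM Na3VO4, 0.01% Tween-20; ATP 10 uM. Substrate biotin-GST-cJun(1-79), enzyme from activated HepG2 lysates. Detection by Ser73 phospho-antibody AlphaScreen.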
For orientation: Alpha assays give light when donor and acceptor beads are brought close together.

Assay [9] has as its target 3',5'-cyclic-AMP phosphodiesterase 4B (Homo sapiens) (UniProt Q07343). As to the kind of experiment: qHTS Assay for Inhibitors of PDE-IV (AID 607; active means well fitted activation curve with a large enough effect in the main read-out, with a control signal flat, not every such curve was filed as active; further: % of control where 0% means no effect). The following applies: HEK293 ACTOne CNG channel cells, membrane potential fluorescence; series mostly up to 22.9 µM. The essentials:
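HEK293 ACTOne cells with CNG channel (1000/well), endogenous PDE4; membrane potential dye, compounds up to 22.9 uM final. Fluorescence Ex 535/Em 590; RO 20-1724 (100 uM final) as reference.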
Background: qHTS replaces the single test concentration by a dilution series.

The target in assay [10] is Cytochrome P450 3A4 (Homo sapiens) (UniProt P08684). The assay can be described thus: qHTS Assay for Inhibitors and Substrates of Cytochrome P450 3A4 (AID 884). Further: nearly all actives have a fitted effect of over 50% in size. Further: potency means the concentration at half of the fitted maximal effect. The following applies: recombinant CYP3A4, Luciferin-PPXE luminescence; series mostly up to 57.1 µM. The procedure, abridged: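 Luminescent readout of luciferin produced by CYP3A4 (20 nM) dealkylation of Luciferin-PPXE, 25 uM (its KM). NADPH-driven reaction ran 60 min at RT after 10 min compound preincubation; data scaled to 57 uM ketoconazole as 100% inhibition.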
Sequence of Cytochrome P450 3A4 (Homo sapiens) (P08684 whole entry, looked up): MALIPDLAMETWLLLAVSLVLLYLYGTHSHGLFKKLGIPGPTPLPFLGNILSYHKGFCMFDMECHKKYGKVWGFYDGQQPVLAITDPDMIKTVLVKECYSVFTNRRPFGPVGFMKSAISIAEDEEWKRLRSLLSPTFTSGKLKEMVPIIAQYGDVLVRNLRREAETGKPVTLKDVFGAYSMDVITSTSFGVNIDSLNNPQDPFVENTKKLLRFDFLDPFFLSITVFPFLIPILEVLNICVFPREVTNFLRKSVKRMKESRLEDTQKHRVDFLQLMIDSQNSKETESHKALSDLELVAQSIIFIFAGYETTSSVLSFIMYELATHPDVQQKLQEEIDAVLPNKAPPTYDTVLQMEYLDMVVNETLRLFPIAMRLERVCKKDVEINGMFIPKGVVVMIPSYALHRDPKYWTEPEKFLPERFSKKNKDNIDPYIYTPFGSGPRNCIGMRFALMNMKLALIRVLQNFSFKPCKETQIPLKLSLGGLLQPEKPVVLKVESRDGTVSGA

The target is the same in assay [11]. The assay can be described thus: qHTS Assay for Activators of Cytochrome P450 3A4 (AID 885). Further: nearly all actives have a fitted effect of over 65% in size. Further: potency means the concentration at half of the fitted maximal effect. The following applies: recombinant CYP3A4, Luciferin-PPXE luminescence, 60 min; series mostly up to 57.1 µM. The essentials: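 Human CYP3A4 dealkylates Luciferin-PPXE to luciferin, which luciferase detection converts to light. Substrate was at its KM (25uM), buffer 200mM KPO4, reaction 60 min at RT.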

Assay [12] is described as follows: qHTS Assay for Lipid Storage Modulators (AID 1519; calls by dose curve). The following applies: Drosophila S3 cells, BODIPY lipid droplet/cell ratio, laser cytometry, cells loaded with oleic acid; for activity change, negative = inhibition: at 57.5 µM (top of the series). The procedure, abridged:
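Cells seeded at 5,000 per well were treated with compounds over a concentration series and loaded with oleic acid (400 uM, as added). Lipid droplet fluorescence (488 nm excitation, 500-530 nm channel) was read by laser-scanning cytometry and normalized to 20 uM Triacsin C.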

The target in assay [13] is Dual specificity protein kinase CLK4 (Homo sapiens) (UniProt Q9HAZ1). As to the kind of experiment: qHTS Assay for Inhibitors of CDC-like Kinase 4 (Kinase-Glo Assay) (AID 1770). Further: on the % scale 0 is the no-effect control and ±100 the full control effect; nearly all actives have a fitted effect of over 65% in size. The following applies: recombinant Clk4, Kinase-Glo ATP depletion luminescence; series mostly up to 66.7 µM. The essentials: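 Readout: Kinase-Glo luminescence from ATP left after a 4.5 h room-temperature reaction of 25 nM Clk4 with 100 uM RS peptide and 1 uM ATP (final). Buffer: 25 mM Tris pH 7.5, 10 mM MgCl2.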
Sequence of Dual specificity protein kinase CLK4 (Homo sapiens) (Q9HAZ1 whole entry, looked up): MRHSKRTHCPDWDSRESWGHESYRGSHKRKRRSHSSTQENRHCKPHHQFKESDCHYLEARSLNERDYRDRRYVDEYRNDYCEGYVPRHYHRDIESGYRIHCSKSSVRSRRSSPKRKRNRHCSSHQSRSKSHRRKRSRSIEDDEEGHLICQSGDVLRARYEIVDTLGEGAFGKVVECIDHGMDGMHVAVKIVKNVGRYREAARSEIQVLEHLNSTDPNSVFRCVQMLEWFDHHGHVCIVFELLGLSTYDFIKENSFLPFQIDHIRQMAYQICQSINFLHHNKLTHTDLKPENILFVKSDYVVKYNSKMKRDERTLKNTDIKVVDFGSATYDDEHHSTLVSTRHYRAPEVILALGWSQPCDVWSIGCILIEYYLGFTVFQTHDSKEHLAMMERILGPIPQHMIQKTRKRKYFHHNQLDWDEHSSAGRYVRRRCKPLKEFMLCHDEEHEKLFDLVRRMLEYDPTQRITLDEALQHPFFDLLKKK

For assay [14] the target is unchanged. The assay can be described thus: qHTS Assay for Inhibitors of CDC-like Kinase 4 (ADP-Glo Assay) (AID 1771). Further: on the % scale 0 is the no-effect control and ±100 the full control effect; nearly all actives have a fitted effect of over 70% in size. The following applies: recombinant CLK4, ADP-Glo luminescence; series mostly up to 80 µM. The essentials: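 In this ADP-Glo format, 1 uM ATP and 100 uM RS peptide served as substrates for 25 nM Clk4 in Mg2+/EGTA/DTT/Triton buffer; reactions ran 1 hr at room temperature before luminescent ADP quantification.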

The target is the same in assay [15]. As to the kind of experiment: qHTS Assay for Inhibitors of CDC-like Kinase 4 (ADP-FP Assay) (AID 1795).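 Further: recombinant human CLK4 phosphorylating RS repeat peptide at 1 µM ATP; on the % scale 0 is the no-effect control and ±100 the full control effect; nearly all actives have a fitted effect of over 60% in size.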 The following applies: Transcreener ADP fluorescence polarization; series mostly up to 50 µM. The procedure, abridged: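 FP readout: Orange Transcreener ADP2 tracer (4 nM) plus ADP antibody, read after 30 min at room temperature. Kinase step: 6.25 nM Clk4, 100 uM RS peptide, 1 uM ATP, pH 7.5, 1 h.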

Assay [16] deals with Ubiquitin carboxyl-terminal hydrolase 1 (Homo sapiens) (UniProt O94782). As to the kind of experiment: Inhibitors of USP1/UAF1: Pilot qHTS (AID 504865).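 Further: rhodamine fluorescence freed from ubiquitin-rhodamine substrate followed over time; top concentration of the series differs between compounds; on the % scale 0 is the no-effect control and ±100 the full control effect; nearly all actives have a fitted effect of over 35% in size.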 The following applies: purified USP1/UAF1, Ub-rhodamine cleavage fluorescence; series mostly up to 54.9 µM. The essentials: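 1nM USP1/UAF1 + cpd, 15 min RT; start w/ Ub-Rho 150nM final; kinetic FL 480/540 nm, 6 reads q60 s. Buffer 50mM HEPES pH 7.8, 0.5mM EDTA, 1mM TCEP, 0.01% Tween-20, 0.1 mg/ml BSA.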
Sequence of Ubiquitin carboxyl-terminal hydrolase 1 (Homo sapiens) (O94782 whole entry, looked up): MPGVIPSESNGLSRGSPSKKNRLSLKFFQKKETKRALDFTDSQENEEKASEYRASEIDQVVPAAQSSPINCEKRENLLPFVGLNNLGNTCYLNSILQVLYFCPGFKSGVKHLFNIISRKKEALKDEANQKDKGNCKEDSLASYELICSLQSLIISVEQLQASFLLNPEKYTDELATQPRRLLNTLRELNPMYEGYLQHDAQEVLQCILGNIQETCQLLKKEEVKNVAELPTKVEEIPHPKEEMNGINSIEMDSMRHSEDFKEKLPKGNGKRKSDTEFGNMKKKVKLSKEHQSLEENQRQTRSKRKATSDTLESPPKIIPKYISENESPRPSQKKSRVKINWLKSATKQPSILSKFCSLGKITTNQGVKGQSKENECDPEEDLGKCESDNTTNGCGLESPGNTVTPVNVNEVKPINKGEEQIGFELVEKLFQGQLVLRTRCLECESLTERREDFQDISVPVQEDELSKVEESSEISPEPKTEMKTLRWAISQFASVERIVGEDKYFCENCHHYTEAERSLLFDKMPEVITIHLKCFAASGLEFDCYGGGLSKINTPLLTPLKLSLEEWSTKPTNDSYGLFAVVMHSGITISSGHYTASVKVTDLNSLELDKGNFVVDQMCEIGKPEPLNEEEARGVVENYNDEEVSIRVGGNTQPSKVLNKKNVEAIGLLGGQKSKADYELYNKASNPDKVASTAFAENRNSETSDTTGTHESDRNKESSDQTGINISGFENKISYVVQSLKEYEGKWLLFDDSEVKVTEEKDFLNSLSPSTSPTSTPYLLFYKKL

Assay [17] can be described thus: Primary qHTS for small molecule stabilizers of the endoplasmic reticulum resident proteome: Secreted ER Calcium Modulated Protein (SERCaMP) assay (AID 1508630). Further: on the % scale 0 is the no-effect control and ±100 the full control effect. The following applies: SH-SY5Y GLuc-SERCaMP (Gaussia luciferase released on ER calcium loss) secretion, thapsigargin, luminescence; series mostly up to 38.4 µM. The essentials: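 The SH-SY5Y reporter protocol was run at 3 concentrations up to 38.3 uM (primary) or 11 concentrations (follow-up): 16 h compound, 100 nM thapsigargin for 4 h, then extracellular luciferase luminescence.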

The mark [18] stands for this setting: measured here: cell count channel max response.
Setting [19] is: measured here: lipid channel max response.

Results filed as inconclusive are left out. Calls of active or inactive are those of the source. Unless noted, the call rests on the fitted dose curve; in most records, active means well fitted curve in the direction sought with a large enough effect; inconclusive means small, poorly fitted or top-dose-only effect, or another doubt; inactive means no such curve, though single readings can be large; an effect the other way counts as inactive or inconclusive.

Sequence of 3',5'-cyclic-AMP phosphodiesterase 4B (Homo sapiens) (Q07343 whole entry, looked up): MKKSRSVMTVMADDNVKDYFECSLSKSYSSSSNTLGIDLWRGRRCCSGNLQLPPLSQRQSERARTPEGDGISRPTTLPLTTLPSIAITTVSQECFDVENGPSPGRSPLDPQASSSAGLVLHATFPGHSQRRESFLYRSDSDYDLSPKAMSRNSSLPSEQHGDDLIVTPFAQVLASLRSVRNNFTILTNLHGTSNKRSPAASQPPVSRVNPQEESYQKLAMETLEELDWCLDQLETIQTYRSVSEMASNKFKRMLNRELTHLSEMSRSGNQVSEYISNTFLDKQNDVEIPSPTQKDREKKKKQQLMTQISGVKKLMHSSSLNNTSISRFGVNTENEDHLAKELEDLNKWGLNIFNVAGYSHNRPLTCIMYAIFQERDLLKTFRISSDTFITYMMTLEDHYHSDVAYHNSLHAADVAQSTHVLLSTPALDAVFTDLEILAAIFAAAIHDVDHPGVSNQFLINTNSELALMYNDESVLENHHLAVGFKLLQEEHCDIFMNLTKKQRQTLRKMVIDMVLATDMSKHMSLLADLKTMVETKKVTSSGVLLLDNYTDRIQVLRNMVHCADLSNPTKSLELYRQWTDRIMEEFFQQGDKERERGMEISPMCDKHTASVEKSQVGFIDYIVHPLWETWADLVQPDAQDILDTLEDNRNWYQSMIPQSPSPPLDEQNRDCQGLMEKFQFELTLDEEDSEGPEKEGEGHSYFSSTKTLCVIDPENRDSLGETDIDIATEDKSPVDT
Sequence of Lysosomal acid glucosylceramidase (Homo sapiens) (P04062 whole entry, looked up): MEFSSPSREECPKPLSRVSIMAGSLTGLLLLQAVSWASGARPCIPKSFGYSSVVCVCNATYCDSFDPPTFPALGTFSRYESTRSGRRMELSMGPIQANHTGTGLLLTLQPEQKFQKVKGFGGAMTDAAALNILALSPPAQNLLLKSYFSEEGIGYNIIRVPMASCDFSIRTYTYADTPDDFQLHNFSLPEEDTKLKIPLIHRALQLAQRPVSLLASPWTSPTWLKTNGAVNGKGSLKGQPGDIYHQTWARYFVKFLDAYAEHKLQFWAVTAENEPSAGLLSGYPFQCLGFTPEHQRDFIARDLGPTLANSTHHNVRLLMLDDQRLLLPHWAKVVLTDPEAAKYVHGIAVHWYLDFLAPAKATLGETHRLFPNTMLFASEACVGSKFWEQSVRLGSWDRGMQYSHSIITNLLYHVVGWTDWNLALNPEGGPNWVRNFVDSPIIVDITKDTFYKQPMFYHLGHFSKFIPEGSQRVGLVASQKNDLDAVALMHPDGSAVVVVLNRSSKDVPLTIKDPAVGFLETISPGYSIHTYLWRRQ

For the compound `Cc1noc(C)c1-c1cncnc1N(C)Cc1ccco1`, the Potency in assay [1] is > 11.4 µM (inactive); in [6], > 46 µM (inactive); in assay [7], > 46 µM (inactive); in assay [10] it was 3.16 µM (active). The activity change, negative = inhibition in [2] was 1.41% (inactive); in assay [4] it was -7.22% (inactive); in [12], 4.24% (inactive). Also, the Potency result in [3], in assay [9], in assay [11], in [13], in assay [14] and in [15] was “inactive” each time. Besides, the Potency result in assay [16] and in assay [17] was “inactive” throughout. Besides, the activity, negative = inhibition in assay [5] is -0.77% (inactive). Also, in [8], the outcome was inactive. Besides, the max response in [12] (setting [18]) was determined as 11.5%; in assay [12] (setting [19]), 13.2%.

`CN(C)Cc1ccccc1-c1nc(N(C)C)c2ccccc2n1`: the Potency in assay [1] was > 11.4 µM (inactive); in assay [3], 1.26 µM (active); in assay [6], > 46 µM (inactive); in assay [7], > 46 µM (inactive). The activity change, negative = inhibition was 19.8% (inactive) in [2], 13.2% (inactive) in assay [4] and -2.91% (inactive) in [12]. In addition, in [5], the activity, negative = inhibition was 28.7% (inactive). Further, the compound was classed as inactive in assay [8]. Also, the max response in assay [12] (setting [18]) came out at 9.81%; in [12] (setting [19]), 6.7%. The Potency entry in assay [13], in [14], in assay [15], in [16] and in assay [17] was “inactive” in each case.

As to `Cn1c(=O)c(-c2cccc(C#N)c2)nc2cnc(Oc3ccccc3)nc21`, the Potency is > 11.4 µM (inactive) in [1]; 1.58 µM (active) in assay [3]; > 9.22 µM (inactive) in assay [6]; > 46 µM (inactive) in [7]; 3.16 µM (active) in [11]. Further, the activity change, negative = inhibition in [2] is -13.9% (inactive); in assay [4], -0.708% (inactive); in [12], -3.03% (inactive). In addition, in assay [5], the activity, negative = inhibition is 1.85% (inactive). In addition, the compound was classed as inactive in assay [8]. The Potency entry in assay [9], in assay [10], in assay [13], in [14], in assay [15] and in assay [16] was “inactive” in each case. For the same compound, the Potency result in assay [17] was “inactive”. The values for the max response in assay [12] (setting [18]) and in [12] (setting [19]) were 16.1% and 12.2%, respectively.

Take `Cc1ccccc1-c1cncnc1NCc1cccs1`: the Potency in assay [1] was > 11.4 µM (inactive); in assay [3] it was 3.16 µM (active); in assay [6], > 46 µM (inactive); in assay [7] it was > 46 µM (inactive); in assay [10] it was 0.501 µM (active). Moreover, the activity change, negative = inhibition in [2] was 1.41% (inactive); in [4], 2.62% (inactive); in [12], 5.75% (inactive). In addition, in assay [5], the activity, negative = inhibition is 3.53% (inactive). Further, in [8], the outcome was inactive. Moreover, the Potency entry in assay [11], in assay [13], in assay [14], in assay [15], in assay [16] and in assay [17] was “inactive” throughout. The max response in assay [12] (setting [18]) turned out to be 11.6%; in [12] (setting [19]), 15.6%.

As for `COc1ncc2ncc(=O)n(C[C@H]3CCCO3)c2n1`, the Potency in [1] was > 11.4 µM (inactive); in assay [3], 15.8 µM (active); in assay [6], > 9.22 µM (inactive); in assay [7], > 46 µM (inactive). For the same compound, the activity change, negative = inhibition in assay [2] was -16.2% (inactive); in assay [4], 4.03% (inactive); in [12], 4.31% (inactive). Moreover, in assay [5], the activity, negative = inhibition was -8.8% (inactive). Moreover, the compound was classed as inactive in assay [8]. Moreover, the Potency result in [9], in assay [13], in assay [14], in assay [15], in assay [16] and in [17] was “inactive” in each case. Besides, the max response in assay [12] (setting [18]) turned out to be 3.18%; in assay [12] (setting [19]) it was 6.83%.

For the compound `O=c1c(CCc2ccccc2)nc2cncnc2n1Cc1ccc(F)cc1`, the Potency was > 11.4 µM (inactive) in assay [1]; 10 µM (active) in assay [3]; > 9.22 µM (inactive) in [6]; > 46 µM (inactive) in assay [7]; 3.16 µM (active) in [10]. In addition, the results for the activity change, negative = inhibition in assay [2], in [4] and in assay [12] were -7.12% (inactive), -3.47% (inactive) and 5.86% (inactive), respectively. Besides, the activity, negative = inhibition in [5] was -6.1% (inactive). The Potency result in assay [11], in [13], in [14], in [15], in assay [16] and in assay [17] was “inactive” throughout. Further, the max response in [12] (setting [18]) came to 18.7%; in assay [12] (setting [19]), 23.1%.
